# Test results as given in PubChem BioAssay (Tox21).
# A number with no mark means an inactive call. Results filed as inconclusive are left out. Where a call stands in place of a potency, no number is given. The source made the active and inactive calls. Unless noted, calls come from the whole dose curve; as a rule, active = well fitted curve in the direction sought with a large enough effect in the repeat runs; inconclusive = weak or mixed curves; inactive = no such curve, though single readings can be large; an effect the other way counts as inactive or inconclusive.
# Tests used:
# [1] = qHTS assay to identify small molecule agonists of the estrogen receptor alpha (ER-alpha) signaling pathway in the presence of an antagonist - cell viability counter screen (AID 1259386);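 note: series mostly up to about 92 µM; cells exposed to compounds for 22 h at 37 °C before the viability read; nearly all actives have a fitted effect of over 30% in size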
# Outline: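 Cells are starved of estrogens for 5 days in charcoal-stripped serum, seeded for 24hr and co-treated with ICI-182,780 (10.0nM final) and test compounds. After 22hr at 37C, viability is read as CellTiter-Fluor fluorescence.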
# [2] = target: Progesterone receptor (Homo sapiens) (UniProt P06401); test: qHTS assay to identify small molecule agonists of the progesterone receptor (PR) signaling pathway (AID 1346784; calls by dose curve; note: nearly all actives have a fitted effect of over 30% in size)
# Progesterone receptor (Homo sapiens), sequence (P06401 whole entry, looked up): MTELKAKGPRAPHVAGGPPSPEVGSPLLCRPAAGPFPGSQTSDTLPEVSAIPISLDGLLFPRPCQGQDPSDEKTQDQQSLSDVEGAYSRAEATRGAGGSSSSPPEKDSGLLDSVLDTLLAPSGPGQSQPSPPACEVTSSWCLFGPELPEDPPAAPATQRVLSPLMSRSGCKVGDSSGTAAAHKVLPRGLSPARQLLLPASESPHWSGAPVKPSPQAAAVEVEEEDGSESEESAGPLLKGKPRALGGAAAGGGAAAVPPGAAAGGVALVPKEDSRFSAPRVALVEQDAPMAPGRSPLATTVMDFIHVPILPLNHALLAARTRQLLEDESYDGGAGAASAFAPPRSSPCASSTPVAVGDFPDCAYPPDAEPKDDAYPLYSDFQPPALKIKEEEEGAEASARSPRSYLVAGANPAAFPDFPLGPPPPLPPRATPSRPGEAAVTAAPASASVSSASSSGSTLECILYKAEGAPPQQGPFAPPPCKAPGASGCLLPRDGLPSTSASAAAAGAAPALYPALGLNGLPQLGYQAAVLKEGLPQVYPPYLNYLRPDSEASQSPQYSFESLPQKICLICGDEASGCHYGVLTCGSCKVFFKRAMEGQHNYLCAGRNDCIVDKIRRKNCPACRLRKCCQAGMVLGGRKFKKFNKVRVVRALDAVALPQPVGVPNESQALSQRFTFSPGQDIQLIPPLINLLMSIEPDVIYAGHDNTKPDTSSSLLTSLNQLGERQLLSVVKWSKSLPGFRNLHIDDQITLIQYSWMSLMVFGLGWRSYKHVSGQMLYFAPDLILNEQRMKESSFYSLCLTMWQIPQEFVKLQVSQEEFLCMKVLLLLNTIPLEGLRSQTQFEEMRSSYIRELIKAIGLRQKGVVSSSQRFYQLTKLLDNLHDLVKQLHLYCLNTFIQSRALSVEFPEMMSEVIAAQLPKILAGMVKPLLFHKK
# Outline: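 HEK 293T PR-UAS-bla reporter cells, 2% charcoal-stripped FBS; 6 hr settle at 37C/5% CO2, compound (DMSO) 16 hr, LiveBLAzer B/G FRET substrate 2 hr RT, fluorescence intensity read.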
# [3] = target: Progesterone receptor (Homo sapiens) (UniProt P06401); test: qHTS assay to identify small molecule antagonists of the progesterone receptor (PR) signaling pathway (AID 1346795; active = well fitted inhibition curve with a large enough effect in the signal ratio in the repeat runs, not every such curve was filed as active; the % refers to the signal ratio; note: potency is the fitted concentration of half-maximal effect)
# Outline: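 Beta-lactamase reporter, HEK293T PR-UAS-bla line; 2% charcoal-stripped FBS; 6 hr pre-incubation, 37C/5% CO2. Compound + R5020 1 nM final, 16 hr. LiveBLAzer B/G FRET substrate, 2 hr RT; fluorescence intensity read.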
# [4] = qHTS assay to identify small molecule antagonists of the progesterone receptor (PR) signaling pathway - cell viability counter screen (AID 1346798); note: series mostly up to about 92 µM; nearly all actives have a fitted effect of over 50% in size
# Outline: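 Luminescence readout (CellTiter-Glo, 30 min, RT) of viability in PR-UAS-bla HEK293T cells exposed to compound and R5020 agonist for 16 hr at 37C, 5% CO2; run in the same wells as the beta-lactamase reporter read.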
# [5] = qHTS assay to identify small molecule agonists of the progesterone receptor (PR) signaling pathway - cell viability counter screen (AID 1346799; calls by dose curve; note: nearly all actives have a fitted effect of over 45% in size)
# Outline: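 HEK293T PR-UAS-bla, 3,000 cells/well, 2% charcoal-stripped FBS; 6 h settle, compound 16 h at 37C/5% CO2; LiveBLAzer 2 h RT, then CellTiter-Glo 30 min RT, luminescence read.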
# [6] = qHTS assay to identify small molecule antagonists of the TGF-beta/Smad signaling pathway - cell viability counter screen (AID 1346824); note: nearly all actives have a fitted effect of over 50% in size
# Outline: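 SBE-bla HEK 293T cells, incubated overnight, then compound plus 0.25 ng/mL TGF-beta1 (stock added) for 5 hr at 37 C. Viability was read in the same wells by CellTiter-Glo luminescence after 30 min at room temperature.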
# [7] = qHTS assay to identify small molecule agonists of the TGF-beta/Smad signaling pathway - cell viability counter screen (AID 1346829); note: top concentration of the series differs between compounds; nearly all actives have a fitted effect of over 45% in size
# Outline: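 Here the cytotoxicity of library compounds is measured in SBE-bla HEK 293T cells treated for 5 hr, using CellTiter-Glo added to wells already read for the beta-lactamase reporter.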
# [8] = qHTS assay to identify small molecule agonists of the TGF-beta/Smad signaling pathway (AID 1346859; active = well fitted activation curve with a large enough effect in the signal ratio in the repeat runs, not every such curve was filed as active; the % refers to the signal ratio; note: series mostly up to about 77 µM)
# Outline: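 Read-out: fluorescence at 460 and 530 nm (405 nm excitation) after a 2 hr room-temperature incubation with beta-lactamase FRET substrate. SBE-bla HEK 293T cells had been treated with test compounds for 5 hr at 37 C.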
# [9] = target: Thyrotropin-releasing hormone receptor (Homo sapiens) (UniProt P34981); test: qHTS assay to identify small molecule antagonists of the thyrotropin-releasing hormone receptor (TRHR) signaling pathway (AID 1346877; active = well fitted inhibition curve with a large enough effect in the repeat runs, not every such curve was filed as active; note: series mostly up to about 51 µM)
# Thyrotropin-releasing hormone receptor (Homo sapiens), sequence (P34981 whole entry, looked up): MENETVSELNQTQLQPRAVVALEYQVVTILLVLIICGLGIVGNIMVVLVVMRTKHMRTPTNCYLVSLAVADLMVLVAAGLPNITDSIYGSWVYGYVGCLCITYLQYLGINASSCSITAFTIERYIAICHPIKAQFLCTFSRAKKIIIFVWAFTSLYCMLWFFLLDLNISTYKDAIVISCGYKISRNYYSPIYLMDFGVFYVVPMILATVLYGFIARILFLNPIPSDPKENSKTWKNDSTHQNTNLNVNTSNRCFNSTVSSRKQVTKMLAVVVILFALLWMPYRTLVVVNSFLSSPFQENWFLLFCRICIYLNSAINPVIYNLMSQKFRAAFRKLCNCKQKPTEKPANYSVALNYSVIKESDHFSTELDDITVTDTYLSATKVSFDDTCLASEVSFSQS
# Outline: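 Cells (TRHR-HEK293) are plated and kept 18 h at 37 °C/5% CO2. A calcium-sensitive dye is added for 2 h, compound follows for 5 min at room temperature, and TRH is then given at 1 nM final.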
# [10] = target: Thyrotropin-releasing hormone receptor (Homo sapiens) (UniProt P34981); test: qHTS assay to identify small molecule agonists of the thyrotropin-releasing hormone receptor (TRHR) signaling pathway (AID 1346891; calls by dose curve;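 note: HEK293 cells expressing TRHR with calcium dye readout; series mostly up to about 58 µM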)
# Outline: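 HEK293/TRHR cells, 1500 per well, 18 h 37 °C; Ca dye 2 h 37 °C; pin-tool compound addition (agonist mode); kinetic fluorescence 3 min, 1 s reads; 15 concentrations, triplicate.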
smiles,measurement,setting,value
CSCC[C@H](NC(=O)[C@H](Cc1c[nH]c2ccccc12)NC(=O)CCNC(=O)OC(C)(C)C)C(=O)N[C@@H](CC(=O)O)C(=O)N[C@@H](Cc1ccccc1)C(N)=O,Potency,[1],inactive
same,Potency,[2],inactive
same,Potency,[3],inactive
same,Potency,[4],inactive
same,Potency,[5],inactive
same,outcome,[6],inactive
same,Potency,[7],inactive
same,Potency,[8],inactive
CC(C)(O)c1coc(S(=O)(=O)NC(=O)Nc2c3c(cc4c2CCC4)CCC3)c1,Potency,[1],inactive
same,Potency,[2],inactive
same,Potency,[3],inactive
same,Potency,[4],inactive
same,Potency,[5],inactive
same,outcome,[6],inactive
same,Potency,[7],inactive
same,Potency,[8],inactive
same,outcome,[9],inactive
same,outcome,[10],inactive
Cc1ccc(N(CC2=NCCN2)c2cccc(O)c2)cc1,Potency,[1],inactive
same,Potency,[2],inactive
same,Potency,[3],inactive
same,Potency,[4],inactive
same,Potency,[5],inactive
same,outcome,[6],inactive
same,Potency,[7],inactive
same,Potency,[8],inactive
CN=C(N)NC(=O)Nc1c(C)cccc1C,Potency,[1],inactive
same,Potency,[2],inactive
same,Potency,[3],inactive
same,Potency,[4],inactive
same,Potency,[5],inactive
same,outcome,[6],inactive
same,Potency,[7],inactive
same,Potency,[8],inactive
CCCCCCC(O)CCCCCCCCCCC(=O)OC (configuration not stated),Potency,[1],inactive
same,Potency,[2],inactive
same,Potency,[3],inactive
same,Potency,[4],inactive
same,Potency,[5],inactive
same,outcome,[6],inactive
same,Potency,[7],inactive
same,Potency,[8],inactive
same,outcome,[9],inactive
same,outcome,[10],inactive
CC(=O)OCCC1CCCCC1,Potency,[1],inactive
same,Potency,[2],inactive
same,Potency,[3],inactive
same,Potency,[4],inactive
same,Potency,[5],inactive
same,outcome,[6],inactive
same,Potency,[7],inactive
same,Potency,[8],inactive
same,outcome,[9],inactive
same,outcome,[10],inactive
CCC(CO)(CO)[N+](=O)[O-],Potency,[1],inactive
same,Potency,[2],inactive
same,Potency,[3],inactive
same,Potency,[4],inactive
same,Potency,[5],inactive
same,outcome,[6],inactive
same,Potency,[7],inactive
same,Potency,[8],inactive
COc1cc(C(C)=O)ccc1OCCCN1CCC(c2noc3cc(F)ccc23)CC1,Potency,[1],inactive
same,Potency,[2],inactive
same,Potency,[3],inactive
same,Potency,[4],inactive
same,Potency,[5],inactive
same,outcome,[6],inactive
same,Potency,[7],inactive
same,Potency,[8],inactive
same,outcome,[9],inactive
same,outcome,[10],inactive
C=Cc1ccc(OC(C)=O)cc1,Potency,[1],inactive
same,Potency,[2],inactive
same,Potency,[3],inactive
same,Potency,[4],inactive
same,Potency,[5],inactive
same,outcome,[6],inactive
same,Potency,[7],inactive
same,Potency,[8],inactive
COC(=O)c1sccc1S(N)(=O)=O,Potency,[1],inactive
same,Potency,[2],inactive
same,Potency,[3],inactive
same,Potency,[4],inactive
same,Potency,[5],inactive
same,outcome,[6],inactive
same,Potency,[7],inactive
same,Potency,[8],inactive
CC[C@@H](CO)NCCN[C@@H](CC)CO,Potency,[1],inactive
same,Potency,[2],inactive
same,Potency,[3],inactive
same,Potency,[4],inactive
same,Potency,[5],inactive
same,outcome,[6],inactive
same,Potency,[7],inactive
same,Potency,[8],inactive
C=CCOC(=O)COCCC(C)C,Potency,[1],inactive
same,Potency,[2],inactive
same,Potency,[3],inactive
same,Potency,[4],inactive
same,Potency,[5],inactive
same,outcome,[6],inactive
same,Potency,[7],inactive
same,Potency,[8],inactive
same,outcome,[9],inactive
same,outcome,[10],inactive
CCCCCCCCCCCCCC(=O)OCC(O)CO (configuration not stated),Potency,[1],inactive
same,Potency,[2],inactive
same,Potency,[3],inactive
same,Potency,[4],inactive
same,Potency,[5],inactive
same,outcome,[6],inactive
same,Potency,[7],inactive
same,Potency,[8],inactive
CC1CCCC(=O)C1=O (configuration not stated),Potency,[1],inactive
same,Potency,[2],inactive
same,Potency,[3],inactive
same,Potency,[4],inactive
same,Potency,[5],inactive
same,outcome,[6],inactive
same,Potency,[7],inactive
same,Potency,[8],inactive
CC(=O)N[C@@H](Cc1ccc(O)cc1)C(=O)O,Potency,[1],inactive
same,Potency,[2],inactive
same,Potency,[3],inactive
same,Potency,[4],inactive
same,Potency,[5],inactive
same,outcome,[6],inactive
same,Potency,[7],inactive
same,Potency,[8],inactive
CC(C)c1ccc(C(=O)N=C(N)N)cc1S(C)(=O)=O,Potency,[1],inactive
same,Potency,[2],inactive
same,Potency,[3],inactive
same,Potency,[4],inactive
same,Potency,[5],inactive
same,outcome,[6],inactive
same,Potency,[7],inactive
same,Potency,[8],inactive
CC(=O)c1ccc[nH]1,Potency,[1],inactive
same,Potency,[2],inactive
same,Potency,[3],inactive
same,Potency,[4],inactive
same,Potency,[5],inactive
same,outcome,[6],inactive
same,Potency,[7],inactive
same,Potency,[8],inactive
same,outcome,[9],inactive
same,outcome,[10],inactive
CCCCCCOC(=O)CCCCC,Potency,[1],inactive
same,Potency,[2],inactive
same,Potency,[3],inactive
same,Potency,[4],inactive
same,Potency,[5],inactive
same,outcome,[6],inactive
same,Potency,[7],inactive
same,Potency,[8],inactive
same,outcome,[9],inactive
same,outcome,[10],inactive
c1ccc2sc(SSc3nc4ccccc4s3)nc2c1,"activity change, negative = cytotoxicity",[1],9.75% [at 19 µM]
same,activation,[2],-1.06% [at 19 µM]
same,"activity change, negative = inhibition",[3],-9.57% [at 18.9 µM]
same,"activity change, negative = cytotoxicity",[4],-0.0474% [at 18.9 µM]
same,"activity change, negative = cytotoxicity",[5],5.24% [at 19 µM]
same,"viability change, negative = cytotoxic",[6],3.02% [at 15.8 µM]
same,"activity change, negative = cytotoxicity",[7],25.5% [at 15.8 µM]
same,activation,[8],3.56% [at 15.8 µM]
Cc1cn([C@H]2C[C@H](F)[C@@H](CO)O2)c(=O)[nH]c1=O,Potency,[1],inactive
same,Potency,[2],inactive
same,Potency,[3],inactive
same,Potency,[4],inactive
same,Potency,[5],inactive
same,outcome,[6],inactive
same,Potency,[7],inactive
same,Potency,[8],inactive
NC(=O)CCCCC(N)=O,Potency,[1],inactive
same,Potency,[2],inactive
same,Potency,[3],inactive
same,Potency,[4],inactive
same,Potency,[5],inactive
same,outcome,[6],inactive
same,Potency,[7],inactive
same,Potency,[8],inactive
same,outcome,[9],inactive
same,outcome,[10],inactive
CC(C)(C)C(O)/C=C/c1ccc2c(c1)OCO2 (configuration not stated),Potency,[1],inactive
same,Potency,[2],inactive
same,Potency,[3],23.7 µM (active)
same,Potency,[4],inactive
same,Potency,[5],inactive
same,outcome,[6],inactive
same,Potency,[7],inactive
same,Potency,[8],inactive
same,outcome,[9],inactive
same,outcome,[10],inactive
CCOC(=O)C(C)O (configuration not stated),Potency,[1],inactive
same,Potency,[2],inactive
same,Potency,[3],inactive
same,Potency,[4],inactive
same,Potency,[5],inactive
same,outcome,[6],inactive
same,Potency,[7],inactive
same,Potency,[8],inactive
